In the supplement of paper PMC6555819:

Each sequence was assayed on VDR:RXRa (NR concentration 270 nM, RXRa partner concentration 90 nM) (assay: PBM binding z-score (relative to random genomic background probes); higher = stronger binding; sequences stand for … in GC…GCGATTGACAGCGTAGAATGAAGG).
Experimental: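 Protein-binding microarray (Agilent 4x180K custom design, double-stranded 60-nt probes: 5' GC cap, 34-nt variable region, 24-nt constant primer region; full probe sequence given). Purified or IVT nuclear receptor:RXRα heterodimers (3:1 NR:RXRα, mostly 270:90 nM) or homodimers were incubated for 1 h in PBS with 2% milk and no ligand, then detected with Alexa488 antibodies. Fluorescence from o1-orientation probes (~5 replicates averaged) was converted to z-scores against 500 random hg19 background probes. Variable regions are seed direct-repeat (DR0–DR5) sites, all their single-nucleotide variants and half-site ablations.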

First: CGAACTCGGTCATCCAGGACAGTGAATACATTGA
Second: GTACCATGGTGAATAGGTCGTTGATGAGTAGGCG
The PBM binding z-score of the first is higher: 2.61 for the first, -0.0102 for the second.

Compared with ACTAGAAGGCCAAGTTTGGGTCACTCAAACAAAG, ACTAGCAGGCCAAGGGTCAATCAAGATTAGTCCG is higher in PBM binding z-score: 1.28 for the first, 2.66 for the second.

Going from ATCTCTACGTAAGACTCAGTTCAGTGAAGAACGC to ACTAGTTGGTCCGCTGAGGTCACACACAATTCGG, the PBM binding z-score rises from 0.645 to 3.75.

First: ATATGTAGTTTACATCCGGGTCATTCAGGCTATG
Second: CCTACTGGGCCTCGAAAGGTCATTGATTCAGTGA
The PBM binding z-score of the first is higher: 3.49 for the first, 3.34 for the second.

Compared with CGTCCCAGGTCATAGGAGGTCAGTGAAGACAGAT, ATCGCAAGGTCGTGAGGTGAGTATACAGAAAGGC is lower in PBM binding z-score: 6.01 for the first, 2.33 for the second.

First: TTATATAGGTAAACAGGTGAAAGTCCGTAAGTTA
Second: CGAACTAGGTCAGAACGGGACAGTGAAGGATGAT
The PBM binding z-score of the first is higher: 0.869 for the first, 0.281 for the second.

Going from ACTTACGGGTTAACGAGGTTATAGCACGCGTATA to GCTGCTAGGTCAACTGATGGTCAGCAAAAGCTCG, the PBM binding z-score falls from 6.31 to 1.69.

First: CCAGACAGATGAGAAGGTAACTCAGCCTCGATTA
Second: CCGCCTGGGGCAAGGTTACCATAACGCACAGCCA
The PBM binding z-score of the first is lower: 0.0435 for the first, 0.149 for the second.

Compared with CAAACTAGGTCACCTGAAGGTCAAAGTCCGCATG, CGTCAAAGTTCAATGTAACGTAACAGAAAGCAGC is lower in PBM binding z-score: 5.59 for the first, 3.74 for the second.

Compared with TCTAGCAGGCCAGAGGGTCACTCACGAGGTACGG, ATATGTAGGTTAAGGGTAATTCAGGTTGGTTCGC is higher in PBM binding z-score: 1.33 for the first, 1.61 for the second.

First: CAGACTAGGTCACAGAGGTCAAAGTCCGTGCGTA
Second: TCATATAGGTAAATGTGAAAGTCGAACGATATGA
The PBM binding z-score of the first is higher: 7.98 for the first, 0.491 for the second.

First: TCTGCTAGGTCAGTTGGTCAGCCAACGAGCTGCC
Second: CCTACTGGGCCATAAGGTCATTGATATCAACGTT
The PBM binding z-score of the first is lower: -0.0135 for the first, 3.71 for the second.

First: AGTCAAAGTTCATCTAGGTAACTTAAGATATGCT
Second: AGAATGAGGTTATACGTAGATCAGGGATGAAAGT
The PBM binding z-score of the first is higher: 4.95 for the first, 1.47 for the second.

Compared with TCTTGTAAATCAATAGAGGTTAAGAAAGTGCGCT, AGTATGAGGTTACCAAAGATCAGGGAAACGCTTG is lower in PBM binding z-score: 1.98 for the first, 1.41 for the second.

TGAATGAGGTTAAAGATCGGGGAACGTGGCGTCG and CCTAGTGGGCCATCAGGTCATTGATATCAACGTT are the same in PBM binding z-score: 1.61 for the first, 1.61 for the second.

Going from TTACCAAGATGAGCTGAGGTCGTTGATCCAACTC to GCGACTGGGGCAACAGCAGGTTACCATAACTTAA, the PBM binding z-score falls from 1.35 to -0.189.

Compared with CAAACTAGGTCACAGAGGCCAAAGTCCGTGCGTA, TCTTCTAGATCAGCAGGTTAAGAAAGCTGGCCAA is lower in PBM binding z-score: 6.5 for the first, 0.175 for the second.

Compared with CCTACTGGGCCAAAAAGGTCATTGTTGCCGATAA, ATCTCTATGTAACAAGTTCAGTGAAAGAGAGGAC is lower in PBM binding z-score: 4.46 for the first, 1.26 for the second.

Going from GGAACGATGGCATTCGAGTTGATAGCATGGCGAT to TCGAGTAGGTTTGTCGGGGCATTCAGCCAACATA, the PBM binding z-score rises from -0.32 to 0.467.

Going from CTCGAAAGGTCGTGCTCAGGTTAGTATACCAAAC to ACTAATAGTTGAGACGAGGGCAACCGATAGGTTG, the PBM binding z-score falls from 3.79 to 1.27.
